nsP2pro inh = blocks chikungunya virus nsP2 protease peptide cleavage; Potency, µM (series often up to 24.9 µM), for the others: at the top dose activity change, negative = inhibition, hits mostly inhibitors; 31,000 compounds, 1.1% hits; FRET peptide cleavage, nsP2pro, fluorescence 1 h; Q8JUX6; also: nearly all actives have a fitted effect of over 60% in size
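Purified recombinant nsP2pro (150 nM final) in 10 mM Tris-HCl pH 8.0 with 0.01% Tween 20 was preincubated 15 min at room temperature with compound (7 concentrations, up to 25 uM). FRET peptide 2 substrate (2.5 uM final) was then added; fluorescence was read after 1 h.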
CHIKV nsP2 cell = cell-based CHIKV nsP2 protease inhibition, secondary. shares compounds with nsP2pro inh. cell-based CHIKV nsP2 protease reporter assay. Potency, µM (top dose mostly 51.1 µM), inactives show at the top dose activity change, negative = inhibition, usual class: inhibitors. 450 compounds, 10% hits; also: nearly all actives have a fitted effect of over 70% in size
NSP2 full ctr = full-length CHIKV NSP2 protease inhibition, selectivity; shares compounds with nsP2pro inh; Full-length CHIKV NSP2 protease enzymatic counterscreen; Potency, µM (series often up to 50.7 µM), without a hit: at the highest dose activity change, negative = inhibition, usual class: inhibitors; 410 compounds, 39% hits; also: nearly all actives have a fitted effect of over 65% in size
Furin counterscr = inhibits human furin in a CHIKV nsP2 protease selectivity counterscreen; shares compounds with nsP2pro inh; Recombinant human furin enzymatic counterscreen, fluorogenic substrate; Potency, µM (titrated, usually from 50.6 µM), inactives show at the highest dose activity change, negative = inhibition, usual class: inhibitors; 410 compounds, 6% hits
NS23 peptide cs = nsP2pro inhibition on native NS2/3 peptide substrate | shares compounds with nsP2pro inh | Purified CHIKV nsP2 protease, endogenous NS2/3 peptide cleavage | Potency, µM (doses to about 51 µM), for inactives: at the highest dose activity change, negative = inhibition, hits mostly inhibitors | 410 compounds, 34% hits | AID 1964103; also: nearly all actives have a fitted effect of over 55% in size
Papain cs = papain protease inhibition, counterscreen for nsP2pro inhibitors; shares compounds with nsP2pro inh; purified papain protease activity, enzymatic inhibition; Potency, µM (doses to about 51 µM), inactives show at the highest dose activity change, negative = inhibition, actives largely listed as inhibitors; 410 compounds, 5% hits; AID 1964104
nsP2pro conf qHTS = CHIKV nsP2 protease inhibition, confirmatory qHTS; shares compounds with nsP2pro inh; CHIKV nsP2 protease enzymatic activity, qHTS; Potency, µM (doses to about 25.5 µM), without a hit: at the top dose activity change, negative = inhibition, actives largely listed as inhibitors; 410 compounds, 43% hits; also: nearly all actives have a fitted effect of over 75% in size
HCV NS3 4A cs = HCV NS3/4A protease inhibition, counterscreen; shares compounds with nsP2pro inh; HCV NS3/4A protease biochemical counterscreen; AID 1964106; Potency, µM (top dose mostly 50.9 µM), actives largely listed as inhibitors; 410 compounds, 20% hits; also: nearly all actives have a fitted effect of over 55% in size
The depositor's hits bear a star; i = inactive; ? = inconclusive; ! = not confirmed by another sample; [ ] = another dose, or the depositor's remark. Only a selection was taken, and hits are over-represented in it overall. Calls follow the shape of the full dose curve. % is scaled to controls: 0 for no effect and ±100 for the full control effect; potency is read from the fitted curve at half-maximal effect.

SMILES	nsP2pro inh	others
CCC1CN(C(=O)N2CCC(C(=O)NCCCc3ccccc3)CC2)c2ccccc2O1 (centres undefined)	-14%
CC(C)c1noc([C@@H]2C[C@@H](O)CN2Cc2cc3ccccc3o2)n1	-3%[39.2 µM]
CCN(CC)CCNc1ccc(CO)c2sc3ccccc3c(=O)c12	?	CHIKV nsP2 cell=?;NSP2 full ctr=-19%;Furin counterscr=-12%;NS23 peptide cs=?;Papain cs=-21%;nsP2pro conf qHTS=66%;HCV NS3 4A cs=i
CC(=O)OC[C@]12C[C@H](O)C(C)=C[C@H]1O[C@@H]1[C@H](O)[C@@H](O)[C@@]2(C)[C@]12CO2	-2%
O=C(NC1CCCC1)c1ccc(OC2CCN(C(=O)C3CCCO3)CC2)c(Cl)c1 (centres undefined)	2%
CC12CCC3c4ccc(O)cc4CCC3C1CC(O)C2O (centres undefined)	-23%
O=C(Nc1ccc2n(c1=O)C[C@H]1C[C@@H]2CN(C(=O)c2ccccn2)C1)C1CCCCC1	-14%[39.2 µM]
COC(=O)C1=C(C)NC(C)=C(C(=O)OC(C)(C)CN(C)CCC(c2ccccc2)c2ccccc2)C1c1cccc([N+](=O)[O-])c1 (centres undefined)	9%
CC1=C(C(=O)OCC2CCCCC2)C(c2ccccc2F)CC(=O)N1 (centres undefined)	-8%
CS(=O)(=O)CCNCc1ccc(-c2ccc3ncnc(Nc4ccc(OCc5cccc(F)c5)c(Cl)c4)c3c2)o1	75%
Cc1ccc(Cl)cc1N1CCN(CCNC(=O)Nc2ccc(Cl)cc2)CC1	-13%
O=C(O)c1cc(O)c2c(c1)C(=O)c1cccc(O)c1C2=O	?	CHIKV nsP2 cell=-12%;NSP2 full ctr=15%;Furin counterscr=5%;NS23 peptide cs=i;Papain cs=?;nsP2pro conf qHTS=22%;HCV NS3 4A cs=i
CCN(CC)CCNc1ccc2ncn3c4ccc(O)cc4c(=O)c1c23	101%
O=C(O)c1cccc(O)c1O	-21%
Cc1c(C)c(NCC(=O)N(C)C2CCN(Cc3ccc(C(N)=O)cc3)CC2)c(C)c(C)c1N	-2%
COc1ccc(C(=O)N(Cc2ccco2)Cc2ccco2)c(O)c1	5µM*	CHIKV nsP2 cell=21µM*;NSP2 full ctr=?;Furin counterscr=-7%;NS23 peptide cs=?;Papain cs=-6%;nsP2pro conf qHTS=?;HCV NS3 4A cs=?
CC(=O)OCC1=C(C(=O)O)N2C(=O)[C@@H](NC(=O)[C@H](N)c3ccccc3)[C@H]2SC1	-19%
CNS(=O)(=O)c1ccc(Cc2c(-c3cccc(-c4ccccc4)c3)[nH]n(-c3nc(C(=O)O)cs3)c2=O)cc1	3%
C=C1C(=O)O[C@@H]2/C=C(\CO)CC/C=C(\CO)[C@H](OC(C)=O)C(OC(=O)C(C)CC)C12 (some centres undefined)	-3%[10 µM]
CCC(=O)Nc1ccc(CC)cc1-c1nc2ccccc2n(Cc2ccccc2)c1=O	-30%
Cc1cccc(N(C)C(=O)CN(C)S(=O)(=O)c2ccc3[nH]c4c(c3c2)CCCC4)c1	?	CHIKV nsP2 cell=-4%
O=C(N[C@H]1CCCc2c1cnn2-c1ccc(F)cc1F)c1ccccn1	i
Cc1nn(CC(=O)NC2CCC(C)CC2)c(=O)c2c1sc1ccccc12 (centres undefined)	-19%
CCCSc1ncc(Cl)c(C(=O)N(Cc2ccccc2)c2ccc(OC)cc2)n1	-2%
COc1ccc(NC(=O)c2cc3c(=O)[nH]c4ccccc4c3n2C)cc1Cl	-17%
SMILES	nsP2pro inh	others
O=[N+]([O-])c1ccc(S(=O)(=O)Nc2cnc3ccccc3c2)cc1	6.3µM*	CHIKV nsP2 cell=18%;NSP2 full ctr=3%;Furin counterscr=-6%;NS23 peptide cs=71%;Papain cs=5%;nsP2pro conf qHTS=7%;HCV NS3 4A cs=i
CC(=O)NCCc1c[nH]c2ccccc12	4%[39.2 µM]
O=C1OC(/C=C/c2ccccc2)=NC/1=C\c1cccnc1	8%
CC[C@]1(O)CC2CN(CCc3c([nH]c4ccccc34)[C@@](C(=O)OC)(c3cc4c(cc3OC)N(C)[C@H]3[C@@](O)(C(=O)OC)[C@H](OC(C)=O)[C@]5(CC)C=CCN6CC[C@]43[C@@H]65)C2)C1 (some centres undefined)	23%
CC1(C)SCCN(S(=O)(=O)c2ccc(OCC#CCO)cc2)[C@H]1C(=O)NO	?	CHIKV nsP2 cell=-13%;NSP2 full ctr=?;Furin counterscr=-3%;NS23 peptide cs=2%;Papain cs=-3%;nsP2pro conf qHTS=?;HCV NS3 4A cs=i
Cc1ccsc1CN1CCc2nc(Nc3ccccc3)ncc2C1	2%
O=C(COCc1cc(-c2cccs2)on1)Nc1cc(C(F)(F)F)ccc1Cl	-24%
CC(C)CCOc1ccc(Oc2nc(N(C)C)nc(N(C)C)n2)nn1	0%
CNC(=O)[C@@H]1C[C@H](Oc2ccccc2)CN1S(=O)(=O)c1ccc2c(c1)CCC2	0%
O=C(O)C1=C(CSc2nnnn2CS(=O)(=O)O)CS[C@@H]2[C@@H](NC(=O)[C@H](O)c3ccccc3)C(=O)N12	-23%
COc1cc(C(=O)O)cc(OC)c1O	?	CHIKV nsP2 cell=-4%;NSP2 full ctr=?;Furin counterscr=-2%;NS23 peptide cs=i;Papain cs=-6%;nsP2pro conf qHTS=2%;HCV NS3 4A cs=i
CCOC(=O)OCC/C(SC(=O)OCC)=C(\C)N(C=O)Cc1cnc(C)nc1N	0%
Cc1ccc(S(=O)(=O)c2nc(S(=O)(=O)c3ccc(C)cc3)c(NC(C)C)s2)cc1	-13%
CO/N=C(/C(=O)N[C@@H]1C(=O)N2C(C(=O)O)=C(CSC(=O)c3ccco3)CS[C@H]12)c1csc(N)n1	11µM*!	CHIKV nsP2 cell=-8%;NSP2 full ctr=-5%;Furin counterscr=-5%;NS23 peptide cs=9%;Papain cs=?;nsP2pro conf qHTS=-10%;HCV NS3 4A cs=i
Cc1cccc(N2CCN(c3ccc(NC(=O)c4ccccc4)cc3C(=O)O)CC2C)c1 (centres undefined)	?	CHIKV nsP2 cell=9%;NSP2 full ctr=6.5µM*;Furin counterscr=?;NS23 peptide cs=16µM*;Papain cs=21%;nsP2pro conf qHTS=8µM*;HCV NS3 4A cs=3.7µM*
O=C(Nc1ccccc1C(=O)OCc1cc(=O)n2c3c(sc2n1)CCCC3)c1ccccc1	-3%
Cc1ccc(C)c(N2CCN(C(c3ccc(F)cc3)c3nnc(-c4ccccc4)o3)CC2)c1 (centres undefined)	?	CHIKV nsP2 cell=-3%;NSP2 full ctr=21µM*;Furin counterscr=-6%;NS23 peptide cs=?;Papain cs=-10%;nsP2pro conf qHTS=?;HCV NS3 4A cs=12µM*
O=C(NCCc1nc2c(s1)CCCC2)C1NCCc2[nH]cnc21 (centres undefined)	i
Cc1cccc(-c2noc([C@@H]3Cc4nc[nH]c4CN3C(=O)C3CCCCC3)n2)c1	72%[39.2 µM]
CC(C)=CCC/C(C)=C/CC/C(C)=C/CC/C(C)=C/CC1=C(C)C(=O)c2ccccc2C1=O	-27%
CC1CCc2c(cc(Br)c(F)c2Br)N1C=O (centres undefined)	?	CHIKV nsP2 cell=-27%;NSP2 full ctr=?;Furin counterscr=3%;NS23 peptide cs=?;Papain cs=-9%;nsP2pro conf qHTS=?;HCV NS3 4A cs=?

Bioassay records: PubChem, National Center for Advancing Translational Sciences (NCATS)
